# An excerpt weighted towards active compounds, which were near 12% of everything screened.
# Sfp inh: Sfp phosphopantetheinyl transferase inhibition; Potency, µM, without a hit: largest response in the series, negative = inhibition, actives largely listed as inhibitors; Biochemical Sfp PPTase activity, qHTS; Q9F4F7; actives 3.5% (n = 310,000);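 further: the enzyme is Sfp with the accession as filed and its product quenches rhodamine fluorescence; 0% = enzyme reaction without inhibitor and -100% = no enzyme wells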
#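 Fluorescence-quenching assay: 15 nM Sfp-PPTase preincubated 15 min at room temperature with compound, then 5 uM rhodamine-CoA and 12.5 uM BHQ-2-labelled YbbR peptide added. Fluorescence (ex 525/em 598 nm) read at start and after 30 min; difference gives rate.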
# G9a inh: inhibitors of human histone lysine methyltransferase G9a; G9a H3K9 monomethylation, AlphaScreen, 2 h; Q96KQ7; actives 8.8% (n = 350,000); Potency, µM (series often up to 102 µM), without a hit: at the top dose activity, negative = inhibition, hits mostly inhibitors; further: on the % scale 0 is the no-effect control and ±100 the full control effect; nearly all actives have a fitted effect of over 75% in size
#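 Signal arises when biotinylated H3K9 peptide, once monomethylated, bridges streptavidin donor and antibody-captured acceptor beads. Enzyme at 20 nM was preincubated 15 min with test compounds; peptide 500 nM and SAM 20 uM then reacted for 2 h.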
# HP1b binding inh: inhibitors of HP1-beta chromodomain binding to methylated histone tails; Potency, µM (series often up to 114 µM), for inactives: at the highest dose activity change, negative = inhibition, actives largely listed as inhibitors; AlphaScreen HP1-beta / biotin-H3K9me3 peptide binding; AID 540317; actives 0.56% (n = 390,000); further: nearly all actives have a fitted effect of over 70% in size
#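 AlphaScreen: HP1-beta (50 nM) preformed 30 min with biotin-H3(1-18)K9me3 peptide (50 nM) in PBS pH 7.4, 0.01% Tween-20. Compound added for 30 min at RT, then streptavidin donor/nickel chelate acceptor beads (10 ug/mL) for 30 min.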
# JMJD2A Tudor: inhibitors of human JMJD2A Tudor domain. AlphaScreen JMJD2A-Tudor / H3K4me3 peptide binding. O75164. actives 4.4% (n = 390,000). Potency, µM (highest dose often 114 µM), inactives show at the highest dose activity change, negative = inhibition, most hits filed as inhibitors. AID 504339; further: on the % scale 0 is the no-effect control and ±100 the full control effect; nearly all actives have a fitted effect of over 50% in size
# BAZ2B block: BAZ2B (human) inhibition; Potency, µM (doses to about 114 µM), without a hit: at the top dose activity change, negative = inhibition, hits mostly inhibitors; Q9UIF8; AID 504333; actives 4.4% (n = 360,000); AlphaScreen BAZ2B-H3K14Ac peptide displacement; further: on the % scale 0 is the no-effect control and ±100 the full control effect; nearly all actives have a fitted effect of over 60% in size
# Target sequence (Q9UIF8 whole entry, looked up): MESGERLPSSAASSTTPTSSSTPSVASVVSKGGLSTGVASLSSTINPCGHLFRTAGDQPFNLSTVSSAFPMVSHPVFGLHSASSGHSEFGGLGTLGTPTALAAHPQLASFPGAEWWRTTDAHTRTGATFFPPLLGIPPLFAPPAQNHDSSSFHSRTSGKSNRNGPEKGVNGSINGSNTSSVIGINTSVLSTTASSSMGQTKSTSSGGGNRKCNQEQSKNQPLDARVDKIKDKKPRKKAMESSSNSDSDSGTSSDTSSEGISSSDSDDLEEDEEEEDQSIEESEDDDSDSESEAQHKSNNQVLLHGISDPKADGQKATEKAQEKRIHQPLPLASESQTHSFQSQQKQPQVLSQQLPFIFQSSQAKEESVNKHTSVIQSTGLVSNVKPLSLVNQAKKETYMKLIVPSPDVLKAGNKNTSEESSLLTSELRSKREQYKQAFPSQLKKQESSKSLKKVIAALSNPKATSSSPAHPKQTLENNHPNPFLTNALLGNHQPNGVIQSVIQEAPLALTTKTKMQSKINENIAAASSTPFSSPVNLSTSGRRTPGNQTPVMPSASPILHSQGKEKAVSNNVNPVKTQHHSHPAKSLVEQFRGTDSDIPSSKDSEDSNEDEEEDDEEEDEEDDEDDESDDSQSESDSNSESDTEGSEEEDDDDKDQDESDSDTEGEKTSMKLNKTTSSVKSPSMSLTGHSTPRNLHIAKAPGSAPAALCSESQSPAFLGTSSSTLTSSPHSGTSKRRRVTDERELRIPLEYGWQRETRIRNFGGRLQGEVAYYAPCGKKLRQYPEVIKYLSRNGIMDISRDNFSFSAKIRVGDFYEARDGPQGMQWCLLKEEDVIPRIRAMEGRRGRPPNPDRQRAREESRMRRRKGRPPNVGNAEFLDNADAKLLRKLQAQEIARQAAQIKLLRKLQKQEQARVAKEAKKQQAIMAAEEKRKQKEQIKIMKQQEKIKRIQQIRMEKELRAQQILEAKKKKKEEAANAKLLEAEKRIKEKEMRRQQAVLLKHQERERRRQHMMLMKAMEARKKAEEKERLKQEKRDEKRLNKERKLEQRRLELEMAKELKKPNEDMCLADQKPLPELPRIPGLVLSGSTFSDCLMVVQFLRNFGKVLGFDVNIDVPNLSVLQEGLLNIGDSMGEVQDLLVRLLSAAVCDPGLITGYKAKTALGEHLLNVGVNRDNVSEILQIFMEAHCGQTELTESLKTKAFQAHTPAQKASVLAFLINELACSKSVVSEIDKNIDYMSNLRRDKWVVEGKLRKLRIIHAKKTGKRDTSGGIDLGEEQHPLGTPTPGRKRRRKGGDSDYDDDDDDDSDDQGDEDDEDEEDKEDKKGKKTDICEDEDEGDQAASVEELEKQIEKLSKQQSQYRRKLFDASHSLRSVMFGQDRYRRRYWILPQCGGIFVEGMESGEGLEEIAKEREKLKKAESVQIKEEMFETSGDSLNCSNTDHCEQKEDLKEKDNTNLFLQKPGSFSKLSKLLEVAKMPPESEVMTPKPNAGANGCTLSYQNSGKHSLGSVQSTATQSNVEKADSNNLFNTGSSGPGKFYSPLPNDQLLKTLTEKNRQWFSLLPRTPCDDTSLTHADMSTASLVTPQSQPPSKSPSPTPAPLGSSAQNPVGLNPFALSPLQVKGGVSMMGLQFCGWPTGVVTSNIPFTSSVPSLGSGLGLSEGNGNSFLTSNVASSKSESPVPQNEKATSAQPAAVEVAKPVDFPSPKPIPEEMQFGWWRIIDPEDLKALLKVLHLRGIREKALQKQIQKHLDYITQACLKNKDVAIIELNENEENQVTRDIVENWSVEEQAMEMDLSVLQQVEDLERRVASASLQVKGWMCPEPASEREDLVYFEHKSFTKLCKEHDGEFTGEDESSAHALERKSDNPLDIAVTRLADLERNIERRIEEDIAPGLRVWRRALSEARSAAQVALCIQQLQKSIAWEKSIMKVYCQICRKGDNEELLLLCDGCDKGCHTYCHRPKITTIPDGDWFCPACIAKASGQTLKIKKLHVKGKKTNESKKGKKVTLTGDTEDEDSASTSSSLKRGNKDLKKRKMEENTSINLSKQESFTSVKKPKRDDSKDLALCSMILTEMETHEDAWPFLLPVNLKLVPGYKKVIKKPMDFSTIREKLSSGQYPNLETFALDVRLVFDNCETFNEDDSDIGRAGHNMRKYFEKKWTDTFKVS
#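 AlphaScreen displacement: compounds (up to 110uM) incubated 30 min at room temperature with a preformed 50 nM BAZ2B/50 nM biotinylated H3K14Ac peptide complex in PBS pH 7.4 with Tween-20. Donor and acceptor beads at 10 ug/mL final added, 20 min light-protected before reading.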
# TDP1 inh: TDP1 (human) enzyme inhibition | recombinant TDP1, AlphaScreen DNA substrate cleavage | Potency, µM (series often up to 130 µM), without a hit: top-dose activity change, negative = inhibition, usual class: inhibitors | actives 0.28% (n = 350,000); further: on the % scale 0 is the no-effect control and ±100 the full control effect; nearly all actives have a fitted effect of over 40% in size
#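 Enzyme-compound mixtures sat 15 min at room temperature, followed by a 5 min reaction with 15 nM final substrate and 10 min with AlphaScreen beads. Recombinant human Tdp1 was used at 1 nM final.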
# * = called active by the depositor; ? = inconclusive; . = no result shown; [ ] = dose if it differs, or a comment. The call rests on the fitted dose curve; in most records, active means well fitted curve in the direction sought with a large enough effect; inconclusive means small, poorly fitted or top-dose-only effect, or another doubt; inactive means no such curve, though single readings can be large; an effect the other way counts as inactive or inconclusive. Potency means the concentration at half of the fitted maximal effect.
SMILES,Sfp inh,G9a inh,HP1b binding inh,JMJD2A Tudor,BAZ2B block,TDP1 inh
Cc1ccc(Nc2nc(NCc3ccco3)nc3nccnc23)cc1C,.,.,10%[57 µM],12%[57.1 µM],.,-3%
c1coc(-c2nc3nc4ccccc4nc3n2CC2CCCO2)c1 (stereo unspecified),79µM*,50µM*,33%,-10%,0%,-1%
O=C1CSC(c2ccco2)N1 (stereo unspecified),-3%,79µM*,27%,-4%,1%,1%
CSc1ccc(CN(C)C(=O)c2cccc(S(=O)(=O)N3CCN(Cc4ccccc4)CC3)c2)cc1,.,5%[0.501 µM],-3%,-34%,-30%,.
O=C(C[n+]1ccccc1)Nc1ccccc1Br,5%,0.32µM*,62%,2%,25µM*,0%
CC(C)C[C@@H](NC(=O)[C@@H](Cc1ccccc1)NC(=O)c1cnccn1)B(O)O,31%,1%[12.7 µM],.,.,.,.
COc1ccc(N=Cc2nc(-c3ccccc3)oc2OC(C)=O)cc1,-6%,.,49%,-20%,-1%,1%
Cc1ccc(OCc2cc(C(=O)N(C)Cc3cc(C4CC4)n[nH]3)no2)cc1C,8%,8%,31%,?,-22%[57.1 µM],7%
CCOc1ccc(NC(=O)CC2C(=O)N(CC)C(=S)N2CCN2CCOCC2)cc1 (stereo unspecified),11%,25%,-4%,50µM*,-9%,2%
O=C(Nc1cc(Cl)ccc1Cl)c1cc([N+](=O)[O-])cc(Br)c1O,.,.,-23%,56µM*,.,2%
CCc1ccc(/C=C2/SC(=S)N(CCC(=O)Nc3ccc(C(=O)O)cc3)C2=O)cc1,-29%,91%,.,.,?,?
CCN(CC)c1ccc(/C=N/NC(=O)OC)c(O)c1,-21%,?,9%,-28%,-39%,8%
O=C1C(Nc2ccccc2)=C(NS(=O)(=O)c2ccccc2)C(=O)c2ccccc21,-2%,-8%[59 µM],2%,-5%,-13%,0%
COC(=O)c1c(NC(C)=O)sc2c1CCCC2,-13%,-26%[59 µM],33%,3%,-12%,3%
CCNc1cccc(S(=O)(=O)N2CCN(S(=O)(=O)c3ccc4c(c3)OCCO4)CC2)c1,.,.,.,-35%,.,-5%
Cc1sc(NC(=O)c2cc(-c3ccc(Cl)cc3)nc3ccccc23)c(C(N)=O)c1C,?,13µM*,?,-14%,2%,-2%
COc1ccc(OCC(=O)Nc2ccc3c(c2)nc2n3CCSC2)cc1,5%,2µM*,3%,-13%,-1%,3%
O=C(NCCCN1CCOCC1)c1ccc2c(c1)N(Cc1ccccc1)C(=O)c1ccccc1S2,5%,-10%,27%,-11%,-20%,7%
Cn1c(CNS(=O)(=O)c2ccc(F)cc2)n[nH]c1=S,-21%,?,34%,11µM*,-2%,0%
OC[C@@H]1[C@@H](c2ccccc2)C(c2cccc(Cl)c2)=NN1c1ccccc1,19%,313%,228%,147%,.,25µM*
O=C(CNC(=O)c1ccncc1)OC(C(=O)Nc1cc(C(F)(F)F)ccc1Cl)c1ccccc1 (stereo unspecified),.,.,.,-19%,.,0%
CC(C)(C)c1cc(C(=O)NNS(=O)(=O)c2ccccc2)n[nH]1,-10%,-32%[59 µM],45%,5%,-10%,5%
CCn1c(C(=O)N2CCC(C(=O)NCCCSC3CCCCC3)CC2)cc2sccc21,9%,40µM*,3%,?,?,5%
NC(=O)c1sc2nc3c(cc2c1N)CCC3,0%,-46%,45%,2%,-13%,2%
COc1cc(NC(=S)N2CCN(C)CC2)cc(OC)c1,5%,-2%[0.501 µM],21%,-17%,29%,.
SMILES,Sfp inh,G9a inh,HP1b binding inh,JMJD2A Tudor,BAZ2B block,TDP1 inh
S=C1NC[C@H](c2ccccc2)N1CC1CCCCC1,13%,9%[12.7 µM],23%,-24%,?,6%
COC(=O)c1sc(Nc2ccccc2)nc1C,2%,-38%,10%,-10%,-6%,4%
O=C(COC(=O)c1ccc(S(=O)(=O)N2CCCC2)cc1)Nc1cccc(F)c1,.,5µM*,31%,-23%,14%,0%
COc1ccc2[nH]c3c(c2c1)CCN1C(=O)C(CC(=O)NCC24CC5CC(CC(C5)C2)C4)C[C@H](C(=O)N2CCOCC2)[C@@]31CCC1CCCC1 (stereo partly specified),.,.,-6%,40µM*,.,1%[56.1 µM]
COc1ccccc1C(=O)Nc1ccc2nc(SCCOc3ccccc3C)sc2c1,.,46%[59 µM],51%,22%,10%,2%
Cc1noc(C)c1C(=O)OCC(=O)Nc1ccc(N2CCOCC2)cc1,.,.,26%,0%,.,0%
O=c1[nH]c(Nc2ccc(F)cc2)cc2ccccc12,-27%,11µM*,10%,-14%,-10%,3%
COc1ccc(-c2cc(-c3cccs3)c(C#N)c(SCC(=O)NCc3ccccc3)n2)cc1,-3%,1%,31%,0%,2%[57.1 µM],4%
CCOc1ccc(S(=O)(=O)N2CCC(C(=O)N3CCN(c4ccccc4F)CC3)CC2)cc1C,-2%,.,1%,-22%,-12%,-4%
Cc1ccc(Sc2ncccc2C(=O)NCc2cc([N+](=O)[O-])ccc2O)c(C)c1,-3%,.,16%,-35%,35µM*,9%
Cc1csc(CNc2ncnc3ccc(-c4ccc5c(c4)OCO5)cc23)n1,.,.,.,?,.,0%
CC(/C=C1\SC(=S)N(CCC(=O)Nc2cccc(C(=O)O)c2)C1=O)=C\c1ccccc1,-10%,45µM*,71µM*,?,56µM*,.
C[C@@H](O)C1NC(=O)[C@H](CCCCN)NC(=O)c2cc([N+](=O)[O-])cc(F)c2NCCCC[C@@H](C(N)=O)NC1=O (stereo partly specified),-1%,?,18%,-24%,-27%,1%
COc1ccc(N2CCN(C(=O)CSc3ncccc3-c3nc4ccccc4[nH]3)CC2)cc1,1%,25µM*,-15%,?,?,5%
Cc1c(Cl)cccc1NC(=S)C(=C([O-])c1ccc(Cl)s1)[n+]1ccccc1,.,.,?,50µM*,.,.
O=C1c2ccccc2-c2onc3ccc(Oc4ccccc4)c1c23,1%,8.9µM*,-27%,?,?,8%
O=C(CN1CCN(c2cnn(-c3ccccc3)c(=O)c2Cl)CC1)NC1CCS(=O)(=O)C1 (stereo unspecified),.,45µM*,19%,-11%,1%,1%
COc1cc(C(=O)N/N=C/c2ccccn2)cc(OC)c1OC,56µM*,-2%,4%,-23%,25µM*,9%
O=C(C[n+]1ccccc1)Nc1ccccc1[N+](=O)[O-],-4%,.,64%,13%,-3%,3%
